Assay results taken from paper PMC7819943, “Rice protein-binding microarrays: a tool to detect cis-acting elements near promoter regions in rice”.
In all, about 39,000 sequences were measured (“fluorescence intensity (a.u.)”: median about 4,300, highest 2% from about 39,000 on). This excerpt belongs to a sample that is enriched for the highest values.

What follows are sequences tested against T1, OsSMF1 (Oryza sativa, UniProt Q6ZLB0 1-436) (assay: protein-binding microarray (RPBM); PBS, 2% BSA, 51.3 ng/ul salmon testes DNA, 50 uM zinc acetate, 200 nM TF, 25 C, 1 h; high values mean tight binding). Details: protein: recombinant; tags: N-terminal polyhistidine and DsRed monomer fusion (pET32a); chain copies: 2; label: CyDye5-dUTP incorporated in the synthesized complementary strand; 3' TTTTT single-stranded linker to array surface; dsDNA, one strand shown.
T1 sequence: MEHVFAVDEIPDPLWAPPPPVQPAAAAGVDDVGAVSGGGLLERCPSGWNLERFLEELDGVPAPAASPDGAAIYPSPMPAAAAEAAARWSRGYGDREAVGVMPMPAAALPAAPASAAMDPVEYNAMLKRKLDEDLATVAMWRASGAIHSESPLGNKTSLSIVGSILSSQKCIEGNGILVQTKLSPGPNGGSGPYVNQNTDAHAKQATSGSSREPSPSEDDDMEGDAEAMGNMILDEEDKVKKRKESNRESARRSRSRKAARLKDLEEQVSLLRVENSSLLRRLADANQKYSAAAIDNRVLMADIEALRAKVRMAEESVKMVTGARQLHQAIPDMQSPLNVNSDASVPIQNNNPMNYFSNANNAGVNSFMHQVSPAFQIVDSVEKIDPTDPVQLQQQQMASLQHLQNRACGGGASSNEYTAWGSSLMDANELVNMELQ
Method in brief: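 For the binding signal, per-feature fluorescence intensity was read in arbitrary units on an Axon 4000B scanner. Before scanning, a 2% BSA-blocked custom Agilent array made double-stranded with Cy5-dUTP was washed after 1 h at 25 °C with 200 nM protein and 50 µM zinc acetate. The proteins were Ni–NTA-purified transcription factors with N-terminal polyhistidine and DsRed fusions, expressed in E. coli BL21-CodonPlus.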
With “GGCTTCCCGCGCCACAAGCTTTGCCGCCACCTCCTCCTCGCGGAGTCACCTAGTGCAG” the binding signal was 3230 fluorescence intensity (a.u.). For “TTGTCGCGATGTGCCCCTTCTACGGGGTGCCACGTCACATCGGAGTCACCTAGTGCAG”, the binding signal was 39500 fluorescence intensity (a.u.). In the case of “TATGAGTATCCTATATACATATATATACATATATATATACCGGAGTCACCTAGTGCAG”, the binding signal is reported as 27300 fluorescence intensity (a.u.). With “GTGCCATCTAAGCGTCACGTCAAACACCACATACCAGGTCCGGAGTCACCTAGTGCAG” the binding signal was 3140 fluorescence intensity (a.u.). “TCCTTGTCGCGCTGCCATCGCCACCCAATGCCATCGAGCTCGGAGTCACCTAGTGCAG” was tested, and the binding signal was 49600 fluorescence intensity (a.u.). In the case of “GCGCCGCGGTGGAGGCGAGTGGGCGACACGTGGGAAGTGGCGGAGTCACCTAGTGCAG”, the binding signal is reported as 6610 fluorescence intensity (a.u.). “CCGCTCGTCGATTAGCCGGCCACGCCTCCCGCTCGTGAAGCGGAGTCACCTAGTGCAG” was tested, and the binding signal was 3680 fluorescence intensity (a.u.). In the case of “AAGCTGTTTCACAAGGCAGTTTTGCATACGTGGCGGGCTGCGGAGTCACCTAGTGCAG”, the binding signal is reported as 21500 fluorescence intensity (a.u.). In the case of “CAACTTTGGAAGAACTAAACACAGCATATGACAGTGCAGTCGGAGTCACCTAGTGCAG”, the binding signal is reported as 4130 fluorescence intensity (a.u.). With “GTTCTGTCTTAACCTGCTTTCATATTAATTGTTAAAGTTGCGGAGTCACCTAGTGCAG” the binding signal was 3280 fluorescence intensity (a.u.). With “CCCCAGAAAGTCCCCATATTTCTAGGAACTTCCGTTCTAGCGGAGTCACCTAGTGCAG” the binding signal was 13900 fluorescence intensity (a.u.). In the case of “AGAAGAGGTGATGTATAAAACATGTCACGATTTAATATCTCGGAGTCACCTAGTGCAG”, the binding signal is reported as 4070 fluorescence intensity (a.u.). For “GGCATGGGTATGGGTCATCACTACCCATGCCCGCTTTGCCCGGAGTCACCTAGTGCAG”, the binding signal was 4410 fluorescence intensity (a.u.). With “TTTGAATCAAAGGAATGGATCTTATGGAATCCTATAAAATCGGAGTCACCTAGTGCAG” the binding signal was 40400 fluorescence intensity (a.u.). “ATATTCGTCTCTATCGCTTAAGGCGGTTAGTTGCGTGTCACGGAGTCACCTAGTGCAG” was tested, and the binding signal was 3930 fluorescence intensity (a.u.). With “CCACGCGCTCTATAAGTAGACGGCTCTTCGGCGCGTGTCACGGAGTCACCTAGTGCAG” the binding signal was 3400 fluorescence intensity (a.u.). For “CGATATACGTACACATGTGACATGACGTAATTTTACATCCCGGAGTCACCTAGTGCAG”, the binding signal was 4320 fluorescence intensity (a.u.). “TATATCTAGTTTGCTCAGACCTACTGCTATTTCTTTCTGACGGAGTCACCTAGTGCAG” was tested, and the binding signal was 41200 fluorescence intensity (a.u.). “TGTACCTGAAACTATTGTTATGTCCAGGTCAGGAGCAGTGCGGAGTCACCTAGTGCAG” was tested, and the binding signal was 3360 fluorescence intensity (a.u.). “CCCACCTGTGACTCAGCGAGCCGACTGCCACGTCAGACAACGGAGTCACCTAGTGCAG” was tested, and the binding signal was 34400 fluorescence intensity (a.u.). With “CACCCGCACCCGCCCGCACGGCCGCGCCCGCGTCACCACCCGGAGTCACCTAGTGCAG” the binding signal was 6150 fluorescence intensity (a.u.). With “GGTTTTAACCCCGATTTCGTTCGACGTGGCGGCTGAGTCACGGAGTCACCTAGTGCAG” the binding signal was 10800 fluorescence intensity (a.u.). In the case of “ACTTACACAGTAATTACACCTCACTTACACCCGCTTACACCGGAGTCACCTAGTGCAG”, the binding signal is reported as 5410 fluorescence intensity (a.u.).
